# Sampled rows, rich in hits. Any-hit rate of the full collection: about 3.2%.
# AMA1-RON2 inh = qHTS for Inhibitors of AMA1-RON; Towards Development of Antimalarial Drug Lead: Primary Screen | Plasmodium falciparum AMA1 (3D7) - RON2 peptide interaction | AlphaScreen AMA1-biotinylated RON2 peptide binding | Potency, µM (top dose mostly 58.2 µM), inactives show at the top dose activity change, negative = inhibition, most hits filed as inhibitors | hit rate 0.2% among 360,000;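 further: 0% = vehicle wells and -100% = peptide control; nearly all actives have a fitted effect of over 45% in size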
#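 AMA1 (3D7) with his tag at 25 nM final met compounds first, then biotinylated RON2 peptide at 25 nM; detection used donor plus acceptor beads, 10 µg/mL apiece, read by AlphaScreen after 30 min at room temperature.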
# Sm TGR block = qHTS Assay for the Inhibitors of Schistosoma Mansoni Peroxiredoxins; Schistosoma mansoni thioredoxin glutathione reductase (TGR), Q962Y6; purified TGR, DTNB reduction, TNB absorbance 405 nm; Potency, µM (top dose mostly 114 µM), without a hit: at the top dose activity change, negative = inhibition, usual class: inhibitors; hit rate 3% among 360,000; further: nearly all actives have a fitted effect of over 60% in size
#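 First, TGR (20 nM dispensed) and NADPH were mixed with compound. Second, a 15 min room-temperature incubation followed. Third, further NADPH and then DTNB were added to start the reaction. Finally, TNB absorbance was monitored kinetically.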
# TbPYK inhibitor = qHTS of Trypanosoma Brucei Inhibitors | AID 624173, 2012 | TbPYK enzyme, Kinase-Glo Plus ATP luminescence, 45 min | pyruvate kinase (Trypanosoma brucei), Q57TT1 | hit rate 0.12% among 410,000 | Potency, µM (titrated, usually from 76.8 µM), for the others: at the top dose activity, negative = inhibition, most hits filed as inhibitors; further: nearly all actives have a fitted effect of over 50% in size
#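 TbPYK + substrate in 50 mM TEA pH 7.2, 100 mM KCl, 10 mM MgCl2, 0.05% BSA, 0.01% Tween-20; cpd pinned; ADP 130 uM final; 45 min RT; Kinase-Glo Plus 10 min; luminescence endpoint.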
# RE007 growth inh = qHTS Assay for Inhibitors of the HIV-1 protein Vpr; S. pombe RE007 Vpr strain, BacTiter-Glo ATP luminescence, 24 h; Potency, µM (highest dose often 92.2 µM), without a hit: at the highest dose activity change, negative = less growth, usual class: inhibitors; hit rate 0.21% among 360,000; AID 651644, 2012; active means well fitted falling curve with a large enough effect; inconclusive means small, poorly fitted or top-dose-only effect; inactive means no such curve, though single readings can be large or run the other way; further: nearly all actives have a fitted effect of over 50% in size
#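 Fission yeast strain RE007, carrying one chromosomally integrated HIV-1 vpr copy, was seeded at OD 0.01 in PMG+AL medium with 23 nL pinned compound. After 24 h at 30 °C and 99% humidity, viability was read by BacTiter-Glo luminescence.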
# LmPK inh = qHTS Assay for Inhibitors of Leishmania Mexicana Pyruvate Kinase (LmPK); Q27686; purified LmPK, Kinase-Glo ATP luminescence, 1 h; Potency, µM (titrated, usually from 57.5 µM), for the others: at the highest dose activity change, negative = inhibition, most hits filed as inhibitors; hit rate 0.37% among 290,000; AID 1721, 2009
# Target sequence (Q27686 whole entry, looked up): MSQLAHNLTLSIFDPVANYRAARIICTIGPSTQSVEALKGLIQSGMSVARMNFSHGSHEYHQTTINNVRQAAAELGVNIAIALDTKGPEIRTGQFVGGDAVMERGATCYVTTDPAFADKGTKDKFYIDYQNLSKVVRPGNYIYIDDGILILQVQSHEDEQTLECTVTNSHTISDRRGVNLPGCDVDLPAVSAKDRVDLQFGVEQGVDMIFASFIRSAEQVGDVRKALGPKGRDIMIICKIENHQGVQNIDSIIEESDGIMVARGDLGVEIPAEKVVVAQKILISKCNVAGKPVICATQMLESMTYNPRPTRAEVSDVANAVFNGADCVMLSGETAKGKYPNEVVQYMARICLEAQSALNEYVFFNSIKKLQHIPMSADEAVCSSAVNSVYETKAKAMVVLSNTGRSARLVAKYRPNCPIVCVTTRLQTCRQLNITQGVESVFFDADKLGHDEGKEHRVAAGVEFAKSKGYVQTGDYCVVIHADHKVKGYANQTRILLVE
#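 Screened at intermediate enzyme activity to detect both inhibitors and activators: LmPK at 0.1 nM, with a 0.5 nM enzyme column as activation reference. PEP 0.5 mM, ADP 0.1 mM; ATP detected by luminescence after 1 h.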
# Active calls of the source: *; ? = inconclusive; . = no result given; ! = a repeat was not active; [ ] = another dose, or the depositor's remark. Unless noted, the call rests on the fitted dose curve; in most records, active means well fitted curve in the direction sought with a large enough effect; inconclusive means small, poorly fitted or top-dose-only effect, or another doubt; inactive means no such curve, though single readings can be large; an effect the other way counts as inactive or inconclusive. Unless noted, on the % scale 0 is the no-effect control and ±100 the full control effect; potency means the concentration at half of the fitted maximal effect.
SMILES,AMA1-RON2 inh,Sm TGR block,TbPYK inhibitor,RE007 growth inh,LmPK inh
Cc1ccc(Sc2cc(C(=O)NCCN(C)C)c3ccccc3n2)cc1,1%,-21%,4%,-5%,1%
CC(=O)Nc1ccc(NC(=O)C(Cc2ccccc2)NS(=O)(=O)c2ccc3c(c2)oc(=O)n3C)cc1 (stereo not drawn),.,-12%,-9%,.,.
CCN(CC)c1ccc(NC(=S)NC(=O)c2ccco2)cc1,?,11µM*,-1%,-2%,-1%
CCc1cccc(NC(=O)CCc2c(C)nc3c(-c4ccccc4)c(C)nn3c2C)c1,.,-2%,-5%,.,.
COc1cc(CN2C(=O)NC(=O)C3(Cc4cc(C)ccc4N(C)C3)C2=O)cc(OC)c1 (stereo not drawn),11%,?,?,11%,4%
COc1ccc(O)c(N)c1,.,3.2µM*,.,.,?
O=C1COc2ccc(C(=O)CCl)cc2N1,-4%,3.5µM*,-1%,6%,-3%
O=C(Nc1cccc(C(F)(F)F)c1)c1ccc2snnc2c1,.,?,0%,.,.
Cc1ccc(N/C(C(Cl)=C(Cl)Cl)=C(/Cl)[N+](=O)[O-])c(C)c1,?,7.9µM*,4%,0%,1%
CC(C)(C)C1=CC(=Nc2ccccc2N)C=C(C(C)(C)C)C1=O,11µM*,2%,-28%,-4%,-4%
CCCN(Cc1cc2cc(OC)ccc2[nH]c1=O)C(=O)c1ccco1,0%,40µM*,-1%,1%,1%
Cn1ccc2c(N3CCCCCC3)cc3c(c21)C1CCC3O1 (stereo not drawn),32µM*,.,-11%,-29%,.
COc1ccc2nc(-c3cccc(N)c3)[nH]c2c1,-8%,?,-7%,-9%,22µM*
O=C(O)C1C2C=CC(O2)C1C(=O)Nc1cccc(C(F)(F)F)c1 (stereo not drawn),-6%,100µM*,-8%,-30%,0%
Cc1nc(NC(=O)COC(=O)[C@@H](NC(=O)c2ccco2)C(C)C)c(Cl)cc1Cl,8%,.,-3%,-17%,.
Clc1cccc(Cc2c(-c3ccco3)nc3ccc(Br)cn23)c1,-1%,.,?,?,.
CCOC(=O)c1cccc(NC(=O)CC(c2cc(OC)c(OC)c(OC)c2)N2Cc3ccccc3C2=O)c1 (stereo not drawn),.,-1%,-3%,.,.
CC1=NN(c2ccccc2)C(=O)/C1=C/C=C/c1ccccc1,3.2µM*,-11%,-8%,2%,-1%
O=C(COC(=O)c1ccc(Cl)cc1[N+](=O)[O-])NNC(=O)c1cccs1,46%,56µM*,1%,1%,.
CC(=O)NC1C(=O)N(CCN2CCOCC2)c2ccc(C)cc21 (stereo not drawn),32µM*,-5%,?,.,0%
COc1ccc(-c2cn3nc4c(nc3n2)CCCC4)cc1,7%,-32%,-14%,-12%,16µM*
CCCCCc1cc(=O)oc2c(C(CCN3CCCC3)c3ccc(N(C)C)cc3)c(OC)cc(OC)c12 (stereo not drawn),8.9µM*,-25%,-3%,8%,5%
CC1=C(c2ccc(Cl)cc2)S(=O)(=O)N=C1N1CCN(c2cccc(C)c2)C(C)C1 (stereo not drawn),.,-17%,-2%,.,.
O=C(NCC(c1ccco1)S(=O)(=O)c1cccs1)c1ccccc1 (stereo not drawn),.,0.32µM*,2%,.,.
Cc1cc2nc(-c3ccc(OCc4ccccc4F)cc3)cc(C(F)(F)F)n2n1,.,-1%,0%,.,.
SMILES,AMA1-RON2 inh,Sm TGR block,TbPYK inhibitor,RE007 growth inh,LmPK inh
CCC(=O)C1=C(c2ccc(OC)c(OC)c2)N(C(=O)CC)n2c(CC)nnc2S1,.,?,1%,.,.
O=C(Cn1nc(-c2ccco2)ccc1=O)Nc1ccc(Cl)c(Cl)c1,-11%,7.1µM*,?,17%,2%
CC(=O)O[C@H]1C[C@@H]2CC[C@@H]3[C@H](CC[C@]4(C)[C@H](OC(C)=O)[C@@H](N5CC[N+](C)(C)CC5)C[C@@H]34)[C@@]2(C)C[C@@H]1N1CC[N+](C)(C)CC1,.,.,-8%,.,.
O=C(Nc1ccccc1C(=O)N/N=C/c1ccc(O)cc1)c1ccccc1,37%,2%,-23%,?,14µM*
COc1ccc(S(=O)(=O)NCC(=O)N(CC(=O)NCc2ccco2)Cc2ccccc2)cc1,3%,-1%,-1%,8%,1%
CCc1ccccc1NC(=O)c1cccc(NC(=O)/C=C/c2ccco2)c1,-4%,20µM*,1%,-12%,5%
CCOC(=O)c1c(-c2ccccc2)csc1NC(=O)c1cc(-c2ccc(Cl)cc2)on1,.,2%,-1%,.,.
Cn1ccc2cc(S(=O)(=O)N3CCN(C(=O)Nc4ccccc4F)CC3)ccc21,.,3%,-1%,.,.
O=C(NC(=S)NCCC1=CCCCC1)c1ccco1,-9%,-23%,1%,-7%,4%
O=C(Nc1ccc(F)c(Cl)c1)N1CC=C(c2c[nH]c3ccccc23)CC1,.,-5%,4%[15.4 µM],.,.
COCCCNC(=O)c1ccc(CSCc2ccc(C)cc2)o1,-4%,40µM*,-1%,14%,-1%
COc1ccc(Nc2nc3c(S(=O)(=O)c4ccc(Br)cc4)nnn3c3ccsc23)c(OC)c1,.,6%,-1%,.,.
Cc1nnc(SC2CC(=O)N(c3ccccc3)C2=O)s1 (stereo not drawn),-1%,2.5µM*,-6%,40µM*,5%
Cn1cccc1Cc1nnc(SCC(=O)Nc2ccc(F)cc2)n1-c1ccc(F)cc1,-10%,?,-6%,1%,1%
COc1ccc(C2OC34CCCCC3C(C#N)(C#N)C2(C#N)C(=N)O4)cc1 (stereo not drawn),8%,40µM*,1%,3%,5%
Cn1cc(CN(Cc2ccccn2)C[C@@H]2CCC(=O)N2)c(-c2ccccc2F)n1,105%,0%,-6%,2%,-7%
COc1nc(NC(C)C)nc(N(C#N)CN2C(=O)c3ccccc3S2(=O)=O)n1,-24%,-35%,-5%,-4%,1%
CCOc1cccc(C(=O)NC(=S)Nc2ccccc2)c1,29%,40µM*,-14%,-25%,2%
Cc1ccc(Cl)cc1N1CCN(C(=O)c2cc3c(-c4ccccc4F)nn(C)c3s2)CC1,.,1%,1%,.,.
CCOC(=O)[C@H]1[C@H]2COc3ccc(Cl)cc3[C@@H]2N2C(=O)CN(Cc3ccco3)C(=O)[C@@]12C,-5%,16µM*,1%,17%,.
Cc1ccccc1C(=O)O/N=C(\N)c1ccccc1,9%,1%,?,-17%,-75%

# Bioassay records (PubChem BioAssay)
